In the library only some 2.4% were active in any assay of this set; here they are far more common.
APOBEC3G inh – APOBEC3G DNA deaminase inhibitors, primary screen, biochemical, fluorescence, single-stranded DNA substrate, uHTS. DNA dC->dU-editing enzyme APOBEC-3G (Homo sapiens), Q9HC16. recombinant A3G, ssDNA deamination FAM/TAMRA fluorescence. inhibition, % at 20 µM. 330,000 compounds, 0.28% hits;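 active = inhibition of at least 40% at 20 µM, with no more than 30% in the related APOBEC3A deaminase screen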;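 note: plate controls were DMSO wells with A3G for no effect and wells lacking A3G enzyme for full effect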
CR mimetic SO – reduction of superoxide in aged yeast, primary screen, HTS; S. cerevisiae aged cells, superoxide DHE fluorescence; hits give low values; superoxide response (% of plate mean), % at 10 µM; 330,000 compounds, 0.18% hits;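 active = superoxide response under a set limit, about three screen SD below normal, cut at about 65% in these data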;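 note: yeast aged for seven days with compound at 30 °C before DHE staining; 100% = average MFI of all compound-treated wells on the plate with controls excluded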
PfM18AAP inh-1 – PfM18AAP inhibitors, malaria aminopeptidase, primary screen, biochemical, QFRET, recombinant enzyme. 290,000 compounds, 1.2% hits. M18 aspartyl aminopeptidase (Plasmodium falciparum 3D7). inhibition, % at 7.35 µM. AID 1822, 2009. H-Glu-NHMec fluorogenic cleavage;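 active = inhibition above the campaign mean inhibition over all tested compounds plus 3 SD, cut at about 28% in these data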;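 note: 0% = plate median of test compound wells and 100% = 2 mM ZnCl2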
A3A deaminase – APOBEC3A ssDNA deaminase inhibitors, primary screen, selectivity assay for APOBEC3G inhibitor project, biochemical, FAM/TAMRA oligo cleavage fluorescence; recombinant A3A, FAM/TAMRA ssDNA deamination fluorescence; 330,000 compounds, 0.41% hits; inhibition, % at 20 µM; DNA dC->dU-editing enzyme APOBEC-3A (Homo sapiens), P31941; AID 493011, 2011;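 active = at least 40% inhibition at 20 µM here, with at most 30% in a related deaminase screen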;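 note: plate controls were A3A with DMSO for no effect and wells lacking A3A enzyme for full effect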
Target sequence (P31941 whole entry, looked up): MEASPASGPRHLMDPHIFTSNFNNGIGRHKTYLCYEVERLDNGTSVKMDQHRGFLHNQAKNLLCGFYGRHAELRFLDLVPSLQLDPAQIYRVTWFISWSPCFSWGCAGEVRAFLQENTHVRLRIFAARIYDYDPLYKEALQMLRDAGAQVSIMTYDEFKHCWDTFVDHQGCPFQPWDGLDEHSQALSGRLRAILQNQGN
PfG6PD inh – PfG6PD enzyme inhibitors, primary screen, biochemical, fluorescence intensity, uHTS; PfGluPho enzyme, NADPH resazurin-diaphorase fluorescence; inhibition, % at 20 µM; 350,000 compounds, 0.78% hits; glucose-6-phosphate dehydrogenase-6-phosphogluconolactonase (Plasmodium falciparum 3D7); AID 504690, 2011;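 active = inhibition reaching at least a set limit at 20 µM in the primary screen, cut at about 59% in these data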;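 note: 0% = DMSO wells with substrate and 100% = DMSO wells lacking glucose-6-phosphate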
PfM18AAP inh-2 – PfM18AAP inhibitors, malaria aminopeptidase, confirmation, biochemical, QFRET, recombinant enzyme, triplicate. inhibition, % at 7.35 µM. H-Glu-NHMec fluorogenic cleavage. 2,400 compounds, 28% hits. shares compounds with PfM18AAP inh-1;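 active = mean inhibition over replicate wells above the hit cutoff set for the earlier primary screen, cut at about 29% in these data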;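 note: 0% = median of test compound wells and 100% = 2 mM ZnCl2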
CTSL1 confirm – cathepsin L1 inhibitors, retest, confirmation, counter-screen for PFM18AAP inhibitor project, biochemical, QFRET, triplicate. shares compounds with PfM18AAP inh-1. purified cathepsin L1, Z-Leu-Arg-MCA fluorescence. inhibition, % at 5.96 µM. 2,400 tested, under 10 active. AID 2178, 2009;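 active = average inhibition across replicates above the hit cutoff set in the earlier primary screen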;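 note: 0% = median of test compound wells and 100% = Z-Phe-Ala-diazomethylketone 1 µM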
Target sequence (P07711 whole entry, looked up): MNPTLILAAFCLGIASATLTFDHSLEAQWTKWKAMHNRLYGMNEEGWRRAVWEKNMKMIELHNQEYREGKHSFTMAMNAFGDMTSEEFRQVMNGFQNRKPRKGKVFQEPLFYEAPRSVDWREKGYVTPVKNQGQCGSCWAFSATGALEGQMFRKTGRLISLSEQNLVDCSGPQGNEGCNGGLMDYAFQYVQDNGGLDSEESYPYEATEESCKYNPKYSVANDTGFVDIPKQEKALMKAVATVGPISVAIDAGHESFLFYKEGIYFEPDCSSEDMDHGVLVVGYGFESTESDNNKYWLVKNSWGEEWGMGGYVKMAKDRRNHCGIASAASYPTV
Numbers without * were called inactive.

`COC(=O)c1cc(S(=O)(=O)N2CCN(c3cccc(Cl)c3)CC2)c[nH]1` gave APOBEC3G inh 5, CR mimetic SO 107, PfM18AAP inh-1 4, A3A deaminase 2 and PfG6PD inh -14.
`Fc1ccc(N=c2ssnc2Cl)c(F)c1` gave APOBEC3G inh 74*, CR mimetic SO 117, PfM18AAP inh-1 32*, A3A deaminase -1, PfG6PD inh 87*, PfM18AAP inh-2 -46 and CTSL1 confirm -1.
`COc1ccc(CCNCc2cc(C)n(-c3ccc(OC)cc3)c2C)cc1` gave APOBEC3G inh -10, CR mimetic SO 72, PfM18AAP inh-1 42*, A3A deaminase -5, PfG6PD inh 6, PfM18AAP inh-2 -10 and CTSL1 confirm -3.
For COc1ccc(C(=O)Nc2nnc(S(=O)(=O)N(C)Cc3ccc(F)cc3)s2)cc1OC the results were APOBEC3G inh -2, CR mimetic SO 123, PfM18AAP inh-1 -4, A3A deaminase -2 and PfG6PD inh -25.
Screening CC(=O)N1CCN(c2ccc(NCc3ccccc3)cc2)CC1 returned APOBEC3G inh -3, CR mimetic SO 89, PfM18AAP inh-1 2, A3A deaminase -2 and PfG6PD inh -6.
Nn1c(SCC(=O)Nc2ccc(OC(F)F)cc2)nnc(Cc2ccccc2)c1=O was read as APOBEC3G inh -4, CR mimetic SO 97, A3A deaminase -3 and PfG6PD inh 12.
COc1ccc2c(CC(=O)Nc3ccc(OC)c(S(=O)(=O)N4CCOCC4)c3)coc2c1 was read as APOBEC3G inh -5, CR mimetic SO 92, PfM18AAP inh-1 -11, A3A deaminase -2 and PfG6PD inh -7.
Screening O=C(Cn1c(=O)n(Cc2ccco2)c(=O)c2c3c(sc21)CCCCC3)c1ccccc1 returned APOBEC3G inh 31, CR mimetic SO 98, PfM18AAP inh-1 -2, A3A deaminase 57 and PfG6PD inh 22.
For O=C(O)c1cccc(NC(=S)N/N=C/c2cccc(O)c2)c1 the results were APOBEC3G inh -1, CR mimetic SO 103, PfM18AAP inh-1 50*, A3A deaminase -3, PfG6PD inh -4, PfM18AAP inh-2 11 and CTSL1 confirm 5.
Screening COc1ccc(Cn2nnnc2C(c2cccs2)N2CCN(c3ccccc3)CC2)cc1 (stereo unspecified) returned APOBEC3G inh -2, CR mimetic SO 95, PfM18AAP inh-1 0, A3A deaminase 0 and PfG6PD inh 1.
For O=C(NNC(=O)c1ccc[nH]1)Nc1cc(Cl)cc(Cl)c1 the results were APOBEC3G inh 5, CR mimetic SO 115, PfM18AAP inh-1 50*, A3A deaminase -4, PfG6PD inh 2, PfM18AAP inh-2 29* and CTSL1 confirm -3.
For Cc1ccsc1/C=N/n1c(-c2ccccc2)n[nH]c1=S the results were APOBEC3G inh 32, CR mimetic SO 112, PfM18AAP inh-1 15, A3A deaminase -2 and PfG6PD inh 39.
Screening COc1ccccc1NS(=O)(=O)c1ccc(NC(C)=O)cc1 returned APOBEC3G inh -5, CR mimetic SO 87, PfM18AAP inh-1 68*, A3A deaminase 0, PfG6PD inh -11, PfM18AAP inh-2 -51 and CTSL1 confirm -2.
For Cc1ccc(-n2nc3ccc(N)cc3n2)cc1Cl the results were APOBEC3G inh -4, CR mimetic SO 108, PfM18AAP inh-1 32*, A3A deaminase 3, PfG6PD inh -10, PfM18AAP inh-2 -42 and CTSL1 confirm -1.
CN(c1ccccc1)c1ccc(/C=N/NC(=O)CC#N)cc1 was read as APOBEC3G inh -3, CR mimetic SO 105, PfM18AAP inh-1 36*, A3A deaminase -1, PfG6PD inh 34, PfM18AAP inh-2 -33 and CTSL1 confirm 9.
COCC(C)N1CCC(n2nccc2NC(=O)CCCc2ccccc2)CC1 (stereo unspecified) was read as APOBEC3G inh 0, CR mimetic SO 75, PfM18AAP inh-1 -10, A3A deaminase -2 and PfG6PD inh -1.
Screening O=C(O)CCCn1c(O)c(C=C2N=c3ccccc3=N2)sc1=S returned APOBEC3G inh -2, CR mimetic SO 121, PfM18AAP inh-1 -2, A3A deaminase 1 and PfG6PD inh 7.
CC(NCc1ccc2c(c1)OCO2)C(=O)NC1CCCCC1 (stereo unspecified) was read as APOBEC3G inh 0, CR mimetic SO 129, PfM18AAP inh-1 1, A3A deaminase -1 and PfG6PD inh -5.
COc1ccc(/C=C(\C#N)C(=O)C(C)(C)n2cncn2)cc1 was read as APOBEC3G inh 0, CR mimetic SO 97, PfM18AAP inh-1 59*, A3A deaminase 7, PfG6PD inh -28, PfM18AAP inh-2 -8 and CTSL1 confirm -2.
Nc1nc(N2CCN(c3ccc(Cl)cc3)CC2)n[nH]1 was read as APOBEC3G inh -4, CR mimetic SO 84, PfM18AAP inh-1 8, A3A deaminase -5 and PfG6PD inh 7.
`Nc1nonc1C(=Nc1ccccc1)NO` gave APOBEC3G inh 1, CR mimetic SO 88, PfM18AAP inh-1 43*, A3A deaminase 6, PfG6PD inh -1, PfM18AAP inh-2 31* and CTSL1 confirm 0.
`COc1ccc(OCC(=O)OCC(=O)c2ccc(OC)c(F)c2)cc1` gave APOBEC3G inh -2, CR mimetic SO 100, A3A deaminase 1 and PfG6PD inh -2.
`CC1=C(C(=O)O)N2C(=O)C(NC(=O)c3ccccc3Cl)C2SC1` (stereo unspecified) gave APOBEC3G inh 0, CR mimetic SO 88, PfM18AAP inh-1 34*, A3A deaminase -2, PfG6PD inh 16, PfM18AAP inh-2 -7 and CTSL1 confirm -1.
`CCCOc1ccc(/C=C2/C(=O)ON=C2C)cc1OCC` gave APOBEC3G inh -6, CR mimetic SO 98, PfM18AAP inh-1 40*, A3A deaminase -3, PfG6PD inh 15, PfM18AAP inh-2 42* and CTSL1 confirm 2.
Screening CCC(C)NC(=O)C1CCN(S(=O)(=O)c2ccc3[nH]c(=O)ccc3c2)CC1 (stereo unspecified) returned APOBEC3G inh -5, CR mimetic SO 125, PfM18AAP inh-1 36*, A3A deaminase -3, PfG6PD inh -22, PfM18AAP inh-2 -56 and CTSL1 confirm -1.
Screening Cc1ccc(CN2CCNC(=O)C2CC(=O)N(C)C2CCCCC2)cc1 (stereo unspecified) returned APOBEC3G inh -7, CR mimetic SO 101, PfM18AAP inh-1 7, A3A deaminase -1 and PfG6PD inh -28.
Screening Cc1cccc(-c2nc(CS(=O)CC(=O)NC3CCCC(C)C3C)c(C)o2)c1 (stereo unspecified) returned APOBEC3G inh 2, CR mimetic SO 143, PfM18AAP inh-1 -12, A3A deaminase 1 and PfG6PD inh -6.

Screens as filed in PubChem BioAssay.
